From PubChem BioAssay (NCATS) come the findings set out here.

SMILES strings stand for the structures. Where “and” joins values, the source holds several entries; their conditions need not be identical. Equal entries are not always repeated. Values without a mark were called inactive. Records with an inconclusive call do not appear. Calls of active or inactive are those of the source. Unless noted, calls follow the shape of the dose curve; as a rule, active = well fitted curve in the direction sought with a large enough effect; inconclusive = small, poorly fitted or top-dose-only effect, or another doubt; inactive = no such curve, though single readings can be large; an effect the other way counts as inactive or inconclusive.

A short description of assay [1]: Cell Viability - BJ (AID 421; calls by dose curve;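 also: potency is read from the fitted curve at half-maximal effect; cells exposed to compound for 40 hours at 37 °C before readout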). The note with it: BJ fibroblast viability, qHTS. An outline of the steps: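 Normal human BJ foreskin fibroblasts, 1500/well in complete medium, treated 40 hr at 37 °C. Cellular ATP by CellTiter-Glo luminescence; normalized to DMSO and 100 uM tamoxifen, AC50 from Hill fit.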
Background: Quantitative high-throughput screening tests each substance at several concentrations.

Assay [2] in a line: Cell Viability - HepG2 (AID 433; calls by dose curve;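 also: potency is read from the fitted curve at half-maximal effect; cells exposed to compound for 40 hours; potency for ATP loss meaning cytotoxicity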). The note with it: qHTS. The method, boiled down:
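HepG2 hepatocellular carcinoma cells (1500/well) were treated with compounds for 40 h at 37 °C in complete medium; intracellular ATP was read by CellTiter-Glo luminescence. Data were normalized to DMSO and 100 uM tamoxifen, and AC50 came from Hill fits.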

The nature of assay [3]: Cell Viability - MRC5 (AID 434; calls by dose curve;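 also: potency is read from the fitted curve at half-maximal effect; cells exposed to compound for 40 hours at 37 °C; potency reflects cytotoxicity seen as loss of intracellular ATP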). The note with it: MRC5 lung fibroblast viability, qHTS. An outline of the steps:
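AC50 values come from Hill-equation fits of intracellular ATP loss, measured by CellTiter-Glo luminescence. Normal lung fibroblasts (MRC5) had 40 hr compound treatment at 37 C, normalized between DMSO and 100 uM tamoxifen.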

Assay [4] in a line: Cell Viability - N2a (AID 540).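 Also: plate controls were DMSO alone for no effect and tamoxifen control for full effect; nearly all actives have a fitted effect of over 45% in size.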 The note with it: N2a mouse neuroblastoma cell viability; at 92.2 µM (top of the series). An outline of the steps: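 N2a mouse neuroblastoma, 1500 cells/well, 5 hr settle; compound 40 hr, 37 °C; CellTiter-Glo 20 min RT; luminescence; Hill-fit AC50.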
Assay [5] is described as follows: Cell Viability - HUV-EC-C (AID 542).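 Also: cells exposed to compound for 40 hours; % is scaled to controls: 0 for no effect and ±100 for the full control effect; nearly all actives have a fitted effect of over 35% in size.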 An outline of the steps:
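Luminescent ATP read-out (CellTiter-Glo, 20 min room temperature) after 40 hr compound treatment of HUV-EC-C cells at 37 °C. Concentration-response data fitted with the standard Hill equation to give AC50; tamoxifen and doxorubicin served as positive controls.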

The nature of assay [6]: Cell Viability - SH-SY5Y (AID 544).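 Also: cells exposed to compound for 40 hours; nearly all actives have a fitted effect of over 55% in size.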 The note with it: SH-SY5Y neuroblastoma cell viability; viability change, negative = cytotoxic: at 92.2 µM (top of the series). An outline of the steps:
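SH-SY5Y, 1500 cells/well, 5 hr pre-incubation 37 °C; cpd 40 hr 37 °C; CellTiter-Glo 20 min RT; luminescence (ATP) read. qHTS concentration-response, Hill fit → AC50. Tamoxifen, doxorubicin as positive controls.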

A short description of assay [7]: Cell Viability - Renal Proximal Tubule (AID 545).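 Also: cells exposed to compound for 40 hours; nearly all actives have a fitted effect of over 40% in size.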 The note with it: renal proximal tubule cells viability; at 91.7 µM (top of the series), primary cells of rat origin unless noted. An outline of the steps:
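Primary rat renal proximal tubule cells (1000/well) were treated with compounds for 40 hr at 37 °C in complete medium. Intracellular ATP was measured by CellTiter-Glo luminescence, and AC50 values came from Hill-equation fits of concentration-response data.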

Assay [8] in a line: Cellular Toxicity (caspase-3) Jurkat (AID 655).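 Also: cells exposed to compound for 16 h at 37 °C before reading.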 The note with it: Jurkat caspase-3 activation, luminescence, DMSO = 0%, tamoxifen = 100%; at 92.2 µM (top of the series). The method, boiled down: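 Jurkat cells (5000/well) in complete medium were treated with compounds for 16 hr at 37 °C, then Caspase-Glo 3/7 luminescence was read after 20 min at room temperature. Data normalized to DMSO (basal) and 100 uM tamoxifen (100%); AC50 from Hill fit.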

Assay [9] is described as follows: Cellular Toxicity (caspase-3) HUV-EC-C (AID 656). The method, boiled down:
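HUV-EC-C endothelial cells, 1000/well, were pre-incubated 5 hr at 37°C, then exposed to compounds for 16 hr at 37°C. Caspase-Glo 3/7 luminescence was read after 20 min at room temperature. AC50 came from Hill fits, normalized to DMSO and 100 uM tamoxifen.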

Assay [10] can be described thus: Cellular Toxicity (caspase-3) SHSY5Y (AID 657). The method, boiled down: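 SH-SY5Y human neuroblastoma cells (1500/well) were treated with compounds for 16 h at 37 °C, then Caspase-Glo 3/7 luminescence was read after 1 h at room temperature. Data normalized to DMSO and 10 uM staurosporine; AC50 from Hill fits.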
Assay [11] can be described thus: Cellular Toxicity (caspase-3) BJ (AID 658).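 Also: 0% = DMSO basal and 100% = 10 µM staurosporine.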 An outline of the steps: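 Caspase-Glo 3/7 luminescence, read 1 hr after reagent at room temperature, in normal BJ fibroblasts exposed 16 hours at 37 °C. AC50 values from Hill-equation concentration-response, scaled between DMSO basal and 10 uM staurosporine as 100%.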
Assay [12] is described as follows: Cellular Toxicity (caspase-3) MRC-5 (AID 659).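 Also: 0% = DMSO basal and 100% = 10 µM staurosporine.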 An outline of the steps: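 Luminescent Caspase-Glo 3/7 read-out (1 h, room temperature) after a 16 h, 37 °C compound exposure of MRC-5 lung fibroblasts at 1500 cells/well. Concentration-response AC50 from Hill equation; 0% DMSO, 100% 10 uM staurosporine.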
Assay [13] is described as follows: Cellular Toxicity (caspase-3) SK-N-SH (AID 661).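 Also: 0% = DMSO basal and 100% = 10 µM staurosporine.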 An outline of the steps:
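Luminescent Caspase-Glo 3/7 read-out after 16 hr compound exposure of SK-N-SH neuroblastoma cells at 37 °C. Signal increase normalized to DMSO (basal) and 10 uM staurosporine (100%); AC50 from Hill equation fits of qHTS concentration-response data.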

A short description of assay [14]: Cellular Toxicity (caspase-3) H-4-II-E (AID 663).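 Also: cells exposed to compound for 16 hr before readout.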 An outline of the steps:
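Caspase 3/7 activation measured by luminescent aminoluciferin substrate cleavage after 16 hr compound treatment of H-4-II-E cells in complete medium. Increase normalized between DMSO (basal) and 100 uM tamoxifen (100%); Hill-equation AC50 from concentration-response.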

Assay [15] is described as follows: Cellular Toxicity (caspase-3) Renal Proximal Tubule (AID 667).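 Also: cells exposed to compound for 16 hours at 37 °C before detection; 0% = DMSO basal and 100% = 10 µM staurosporine.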 The note with it: renal proximal tubule cells; at 91.7 µM (top of the series), primary cells freshly taken from rat, solvent-only wells 0%, staurosporine 100% unless noted. The method, boiled down:
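Primary rat proximal tubule cells, 1000/well, 5 h plating at 37 °C, then compound 16 h at 37 °C. Caspase-Glo 3/7 reagent, 1 h RT, luminescence. Normalized to DMSO (basal) and 10 uM staurosporine (100%); Hill-fit AC50.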

Assay [16] is described as follows: qHTS Assay for Identification of Small Molecule Inducers of Hypoxia Response (AID 2120; active = well fitted curve in the direction sought with a large enough effect in the signal ratio, with a control signal flat, not every such curve was filed as active; the % refers to the signal ratio; also: 0% is about no effect). An outline of the steps: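 Read-out: CCF4 FRET emission ratio 460nm/530nm (excitation 405nm), converted to %Activity, with AC50 fitted across a compound titration. ME-180 cells carried an HRE-driven beta-lactamase reporter; compound exposure 17 h, 37 degrees C.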
A short description of assay [17]: qHTS assay for small molecule agonists of the antioxidant response element (ARE) signaling pathway measured by Nrf2-dependant transcriptional activity - cell viability counter screen (AID 720653; active = well fitted curve in the direction sought with a large enough effect in the repeat runs; an effect the other way counts as inactive or inconclusive; also: % is scaled to controls: 0 for no effect and ±100 for the full control effect). The note with it: ARE-bla HepG2 viability, CellTiter-Glo ATP luminescence, 16 h; active compounds read low. An outline of the steps:
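Cytotoxicity counter screen: intracellular ATP quantified by CellTiter-Glo luminescence in the same ARE-bla HepG2 plates, after 16 h compound exposure and a 2 h beta-lactamase substrate step.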

Assay [18] in a line: qHTS assay for cell viability of HEK293 cells (AID 743288). Also: % is scaled to controls: 0 for no effect and ±100 for the full control effect; nearly all actives have a fitted effect of over 50% in size. The note with it: ATP luminescence (CellTiter-Glo), 18 h; max response: active compounds read low. An outline of the steps: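 After 18 h compound exposure at 37 C, parental HEK293 cells (2,000/well) are lysed with CellTiter-Glo and luminescence is read following 30 min at room temperature.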
Assay [19] can be described thus: qHTS assay for cell viability of the p53RE-bla HCT-116 cell line (AID 743292). Also: % is scaled to controls: 0 for no effect and ±100 for the full control effect; nearly all actives have a fitted effect of over 55% in size. The method, boiled down: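 After plating at 4,000 cells per well and a 5 h rest at 37 C, HCT-116 cells carrying p53RE-bla received test chemicals in DMSO. Sixteen hours later at 37 C, CellTiter-Glo was added and luminescence recorded following 30 min at room temperature.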

As to `Clc1nc(Cl)nc(Cl)n1`, the Potency in assay [1], in assay [2] and in assay [3] was > 92 µM each time. The activity change, negative = cytotoxicity in assay [4] was -4.85%; in [7], -4.88%. Also, the Potency result in assay [5] and in assay [19] was “inactive” each time. In addition, the viability change, negative = cytotoxic in [6] was -96.5% (active). The results for the caspase-3 activation in [8] and in [15] were 0.301% and 1.34%, respectively. For the same compound, the outcome in assay [9], in assay [10], in assay [11], in assay [12], in [13] and in assay [14] was inactive. Further, in assay [16], the result was inactive. The max response in [17] was -4.92% and -7.17%; in assay [18] it was -10.6% and 4.47%.
`c1ccc2c(c1)CCCC2`: the Potency in assay [1], in [2] and in assay [3] was > 92 µM each time. Besides, the activity change, negative = cytotoxicity in [4] is 9.97%; in [7], -0.896%. Further, the Potency result in assay [5], in assay [6] and in [19] was “inactive” each time. Further, the caspase-3 activation was -0.484% in [8] and -4.18% in assay [15]. Further, the call in assay [9], in assay [10], in [11], in assay [12], in [13] and in assay [14] was inactive. The result in [16] was inactive. In addition, the max response is -5.84% in [17] and -7.83% in assay [18].
As to `ClC(Cl)(Cl)c1ccccc1`, the Potency in [1], in assay [2] and in assay [3] was > 92 µM each time. Further, the activity change, negative = cytotoxicity was 2.93% and 2.42% in assay [4]; -4.93% and -2.74% in [7]. Further, the Potency entry in assay [5], in assay [6] and in assay [19] was “inactive” in each case. Moreover, the caspase-3 activation is 18.2% and -0.502% in assay [8]; -4.62% and -2.75% in assay [15]. The result in assay [9], in [10], in assay [11], in [12], in [13] and in [14] was inactive. Besides, the compound was classed as inactive in assay [16]. The max response in assay [17] is -1.54% and 10.3%; in assay [18] it was -4.96% and -3.96%.
`S=C=Nc1cccc2ccccc12`: the Potency in assay [1], in assay [2] and in [3] was > 92 µM each time. The activity change, negative = cytotoxicity was 6.83% in assay [4] and 4.87% in [7]. In addition, the Potency result in [5], in [6] and in assay [19] was “inactive” throughout. Moreover, the caspase-3 activation in assay [8] was 1.77%; in [15], -4.28%. Also, the compound was classed as inactive in [9], in assay [10], in [11], in assay [12], in assay [13] and in assay [14]. Further, in assay [16], the outcome was inactive. For the same compound, the max response was -2.47% in assay [17] and 0.149% in assay [18].
`Oc1ccc(Cl)cc1Cl`: the Potency in assay [1], in [2] and in [3] was > 92 µM in each case. For the same compound, the activity change, negative = cytotoxicity in assay [4] was -5.05%; in assay [7], -7.07%. The Potency result in assay [5], in assay [6] and in assay [19] was “inactive” throughout. In addition, the figures for the caspase-3 activation in assay [8] and in assay [15] were 3.55% and -2.5%, respectively. Also, the compound was called inactive in assay [9], in [10], in assay [11], in assay [12], in assay [13] and in assay [14]. In addition, the call in assay [16] was inactive. Besides, the max response was -19.8% and -1.01% in [17]; 3.78% and -2.5% in assay [18].
For the compound `CCCC(=O)Cl`, the Potency in [1], in assay [2] and in [3] was > 92 µM throughout. The results for the activity change, negative = cytotoxicity in [4] and in [7] were 1.63% and 0.416%, respectively. The Potency result in assay [5], in [6] and in [19] was “inactive” in each case. The caspase-3 activation was -0.695% in assay [8] and 6.16% in assay [15]. In addition, the call in assay [9], in assay [10], in [11], in assay [12], in assay [13] and in [14] was inactive. Moreover, the compound was called inactive in assay [16]. For the same compound, the max response in [17] is 18.2%; in [18], 0.489%.
